18 compounds from PubChem BioAssay (NCATS) can be followed below.

Inconclusive results are not listed. Unmarked numbers belong to inactive results. The source made the active and inactive calls. The call rests on the fitted dose curve; in most records, active means well fitted inhibition curve with a large enough effect; inconclusive means small, poorly fitted or top-dose-only effect; inactive means flat fitted curve, though single readings scatter.

One assay relates to HEK293. Nature of the assay: Cytotoxic Profiling of Annotated Libraries Using Quantitative High-Throughput Screening (AID 1296008). On max response: on the % scale 0 is the no-effect control and ±100 the full control effect. To be noted: Five cell lines viability, CellTiter-Glo ATP luminescence, 48-72 h; max response: active compounds read low. A digest of the protocol: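 Cytotoxicity was measured as CellTiter-Glo ATP luminescence, read after 10 min at room temperature. Compound treatment of the cells lasted 48 or 72 hr at 37 degrees Celsius in a qHTS format.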

Another assay deals with PC15. Nature of the assay: qHTS profiling for inhibitors of Plasmodium falciparum proliferation (AID 504749). As to conditions: P. falciparum in erythrocytes, SYBR Green DNA, 72 h. Put shortly:
(§1)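 SYBR Green fluorescence of parasite DNA, read after lysis and overnight dark incubation, measured growth over 72 h in erythrocyte culture at 0.3% parasitemia and 2.5% hematocrit. Data normalised to DMSO and 0.29 uM artemisinin, with plate-drift correction.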

A further assay has as its system PC26. Described as above. To be noted: P. falciparum in erythrocytes, SYBR Green DNA, 72 h. Put shortly: as §1
The next assay relates to PC49. Described as above. To be noted: P. falciparum in erythrocytes, SYBR Green DNA, 72 h. A digest of the protocol:
as §1

Another assay concerns SC27B. The description is as above. As to conditions: P. falciparum in erythrocytes, SYBR Green DNA, 72 h. A digest of the protocol:
as §1

The test system of a further assay is TAB109. Described as above. To be noted: P. falciparum in erythrocytes, SYBR Green DNA, 72 h. A digest of the protocol:
as §1

For another assay, the system named is TAB113. The description is as above. As to conditions: P. falciparum in erythrocytes, SYBR Green DNA, 72 h. A digest of the protocol: as §1
A further assay concerns TAB165. Described as above. To be noted: P. falciparum in erythrocytes, SYBR Green DNA, 72 h. A digest of the protocol:
as §1

The subject of another assay is W2. Described as above. As to conditions: P. falciparum in erythrocytes, SYBR Green DNA, 72 h. A digest of the protocol: as §1
Further: nearly all actives have a fitted effect of over 60% in size.
Potency means the concentration at half of the fitted maximal effect.

As for `CCN1CCN(Cc2ccc(NC(=O)c3ccc(C)c(/C=C/c4cnc5[nH]ccc5c4OC)c3)cc2C(F)(F)F)CC1`, the Potency in the assay on HEK293 was 1460 nM (active). On to `C=CC(C)(C)c1[nH]c2cc3c(cc2c1CC1NC(=O)C2=CCCN2C1=O)C=CC(C)(C)O3` (stereo not given), for which the max response with HEK293 is -27.4%. Take `CC(C)c1cc(CNc2nc(Nc3cc(C4CC4)[nH]n3)cc(N3CCN(C)CC3)n2)on1`: the Potency in the assay on HEK293 was 1300 nM (active). Turning to `CC1=C(C(=O)O[C@@H]2O[C@H](COC3OCC(O)C(O)C3O)[C@@H](O)[C@H](O)[C@H]2O)C(C)(C)CCC1` (stereo not given in full), the max response in the assay with HEK293 was -9.72%. Take `CC(C)CCC(=O)CC1c2ccccc2C(=O)N1c1ccc2ccc(Cl)nc2n1` (stereo not given): the Potency in the assay on HEK293 is 16400 nM (active).

On to `CCN(CC)c1ccc2c(O)c(C=Nc3ccc(CC(=O)O)c(-c4c5c(nc6ccccc46)CCC(C(=O)NN)C5)c3)c(=O)oc2c1` (stereo not given), for which the Potency with HEK293 is 11600 nM (active). Regarding `CC(C)[C@@](C)(O)[C@@H]1CN(c2nc(-c3[nH]nc4ncccc34)c(F)cc2Cl)CCN1`, in the assay on HEK293, the Potency was 13000 nM (active). Consider `O=C(/C=C/c1ccccc1)OC[C@]12O[C@H]1[C@@H](O)[C@@H]1C=CO[C@@H](O[C@@H]3O[C@H](CO)[C@@H](O)[C@H](O)[C@H]3O)[C@@H]12`, for which the call with HEK293 was inactive. Take `O=C(NCc1cccc(O)c1)Nc1nc(-c2ccncc2)cs1`: the max response in the assay on HEK293 was -21.2%. In the case of `O=C(c1cn(Cc2cncn2Cc2ccc(Br)cc2)cc1-c1cccc2ccccc12)N1CCOCC1`, the Potency in the assay on HEK293 was 580 nM (active). On to `O=C1NC(=O)C(c2cn(-c3ccccc3)nc2-c2ccc(F)cc2)N1` (stereo not given), for which the max response in the assay on HEK293 is -6.53%.

On to `CS(=O)(=O)c1ccc(-c2nnc(/C=C/c3nnc(-c4ccc(C#N)cc4)o3)n2-c2ccccc2Cl)nc1`, for which the Potency in the assay with HEK293 was 11600 nM (active).

As for `Nc1nc(Nc2ccc(S(N)(=O)=O)cc2)n(C(=S)Nc2c(F)cccc2F)n1`, the Potency in the assay on HEK293 was 8200 nM (active). On to `O=C(c1cccc(Cl)c1F)N1CCN(Cc2cccc(Nc3nccs3)n2)CC1`, for which the Potency with HEK293 was 1030 nM (active). In the case of `CCCOc1ccc(-c2nc(OC)c3ccccc3n2)cc1`, the max response in the assay on HEK293 is 4.19%. On the same count and under the same terms, in the case of `CCC1C(=O)OC23C=C[C@@H]4C(C(=O)O)=CO[C@H](O[C@@H]12)[C@@H]43` (stereo not given in full) it was -24.7%.

Regarding `C=C(C)C(=O)O[C@H]1C[C@@](C)(O)C(=O)CC(O)/C(C)=C\[C@H]2OC(=O)C(=C)[C@H]12` (stereo not given in full), in the assay on HEK293, the Potency was 5080 nM (active). Regarding `CC(=O)O[C@H]1C(=O)[C@@]2(C)[C@H]([C@H](OC(=O)c3ccccc3)[C@]3(O)C[C@H](OC(=O)[C@H](O)[C@@H](NC(=O)c4ccccc4)c4ccccc4)C(C)=C1C3(C)C)[C@]1(OC(C)=O)CO[C@@H]1C[C@@H]2O`, the Potency was 1410 nM (active) in the assay on PC15; 536 nM (active) in the assay on PC26; 2000 nM (active) with PC49; 1260 nM (active) in the assay with SC27B; 355 nM (active) in the assay on TAB109; 1260 nM (active) in the assay on TAB113. The results for the Potency with TAB165 and with W2 were 282 nM (active) and 169 nM (active), respectively.
